Source: PubChem BioAssay
Rows were chosen to be rich in hits. Some 12% of all compounds tested hit in one or more screens of this group.
FMDV inh: foot and mouth disease virus antiviral activity; Potency, µM (top dose mostly 57.9 µM), without a hit: at the highest dose activity change, negative = inhibition, actives largely listed as inhibitors; actives 1.2% (n = 410,000); FMDV antiviral cell-based qHTS; calls by dose curve; tested in HEK293T cells; also: read-out not given here; potency is read from the fitted curve at half-maximal effect; % is scaled to controls: 0 for no effect and ±100 for the full control effect; nearly all actives have a fitted effect of over 45% in size
Sm TGR inh: blocks Schistosoma mansoni thioredoxin glutathione reductase. Q962Y6. actives 3% (n = 360,000). purified TGR, DTNB reduction, TNB absorbance 405 nm. Potency, µM (highest dose often 114 µM), for the others: at the top dose activity change, negative = inhibition, most hits filed as inhibitors; active = well fitted inhibition curve with a large enough effect; inconclusive = small, poorly fitted or top-dose-only effect; inactive = no such curve, though single readings can be large or run the other way; also: potency is read from the fitted curve at half-maximal effect; % is scaled to controls: 0 for no effect and ±100 for the full control effect; nearly all actives have a fitted effect of over 60% in size
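Kinetic colorimetric format: TGR-catalysed, NADPH-driven DTNB reduction monitored via TNB absorbance. Enzyme dispensed at 20 nM; compound exposure 15 min at room temperature before reaction start.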
Shiga toxin inh: Shiga toxin inhibition | Vero cells, Shiga toxin protein synthesis inhibition reporter | inhibition, % at 38.7 µM | actives 9.2% (n = 290,000) | AID 2315; in the data active = inhibition mostly above about 28%, no sharp cut-off; inactive = mostly below about 43%; also: 0% is about no effect
Cycloheximide cs: affects cycloheximide protein synthesis inhibition readout, counter-screen; actives 12% (n = 300,000); cell reporter, cycloheximide protein synthesis inhibition counterscreen; max response, %; in the data active = max response mostly above about 13%, no sharp cut-off; inactive = mostly below about 14%; also: read at 38.3 µM for the half of the compounds with a filed dose; 0% is about no effect
Active calls of the source: *; [ ] = another dose, or the depositor's remark.

What do the screens show for `Cc1nc(C)c(C(=O)N2CCCC(C(=O)c3ccc4ccccc4c3)C2)s1` (stereo not given)?
FMDV inh: 0.0%; Sm TGR inh: -2.4%; Shiga toxin inh: 41.9; Cycloheximide cs: 1.1

How did Cn1c(=O)c2sccc2n2c(CCCC(=O)Nc3ccc(Oc4ccccc4)cc3)nnc12 do in these assays?
FMDV inh: inconclusive; Sm TGR inh: -2.5%

How did Cc1ccc(NCc2cccn2-c2nnc(N3CCC(C(=O)NCc4ccccc4C)CC3)s2)cc1 do in these assays?
FMDV inh: -18.8%; Sm TGR inh: -7.0%

Results for COC(=O)c1cc(=O)n(-c2ccc(F)cc2)c(=Nc2ccc(F)cc2)s1 ?
FMDV inh: 22.4µM*; Sm TGR inh: -21.7%; Shiga toxin inh: -21.6; Cycloheximide cs: -7.6

Results for CCC(C)n1c(=N)c(C(=O)NC2CCCCC2)cc2c(=O)n3ccccc3nc21 (stereo not given) ?
FMDV inh: -13.3%; Sm TGR inh: -1.7%

Results for Cc1ccc(N2C(=O)[C@@H]3[C@H](C2=O)C2c4ccccc4C=CN2[C@@H]3C(=O)c2ccco2)cc1 (stereo not given in full) ?
FMDV inh: 10.5%; Sm TGR inh: 28.2µM*; Shiga toxin inh: 29.0*; Cycloheximide cs: 19.8

How did Cc1nc(C(=O)N2CCc3c([nH]c4ccccc34)C2c2ccccn2)cs1 (stereo not given) do in these assays?
FMDV inh: -1.5%; Sm TGR inh: -25.4%; Shiga toxin inh: 79.9*; Cycloheximide cs: 5.1

How did Cc1ccc(-c2nc(S(=O)(=O)c3ccc(C)cc3)c(N3CCCCC3)o2)cc1 do in these assays?
FMDV inh: 39.4%; Sm TGR inh: 8.91µM*

How did CC(C)CC(=O)N(c1nnc(-c2cccnc2)s1)C1CCCC1 do in these assays?
FMDV inh: 1.7%; Sm TGR inh: 0.7%; Shiga toxin inh: 15.0; Cycloheximide cs: 10.9*

Results for CC(=O)c1ccc(NC(=S)NCCc2cccc(Cl)c2)cc1 ?
FMDV inh: 36.0%; Shiga toxin inh: 77.7*; Cycloheximide cs: 27.0*

How did CCCC(=O)Nc1nc2ccc(OCC)cc2s1 do in these assays?
FMDV inh: 26.1%; Sm TGR inh: -0.7%; Shiga toxin inh: 72.7*; Cycloheximide cs: 46.4*

How did Cc1cc(C)nc(NC(=NCc2ccc3c(c2)OCO3)NC(=O)Nc2ccccc2)n1 do in these assays?
FMDV inh: -12.8%; Sm TGR inh: 1.41µM*; Shiga toxin inh: -12.9; Cycloheximide cs: 1.5

What do the screens show for `Cc1ccc(CNC(=O)c2cc(-c3ccc(C)cc3)nc3n[nH]c(-c4cccc([N+](=O)[O-])c4)c23)cc1`?
FMDV inh: -17.0%; Sm TGR inh: 2.4%

How did COc1ccc(/C=N/N2CCOCC2)cc1O do in these assays?
FMDV inh: 28.7%; Sm TGR inh: 4.0%; Shiga toxin inh: 48.0*; Cycloheximide cs: 28.2*

How did Cc1[nH]cnc1CSCc1ccc(F)cc1 do in these assays?
FMDV inh: 6.2%; Sm TGR inh: -18.4%; Shiga toxin inh: 31.3*; Cycloheximide cs: 49.2*

What do the screens show for `Cc1ccc(C)c(NC(=O)CCc2c(C)nn(-c3ccc(N4CCCC4)nn3)c2C)c1`?
FMDV inh: -7.4%; Sm TGR inh: 4.5%

What do the screens show for `O=C(COc1ccc(Cl)cc1)NCCc1csc(-c2cccc(F)c2)n1`?
FMDV inh: -17.5%; Sm TGR inh: -0.2%

Results for CCCc1cc(C(=O)NC2CCCCC2)no1 ?
FMDV inh: 54.8%; Sm TGR inh: 9.6%; Shiga toxin inh: 60.9*; Cycloheximide cs: 62.0*

What do the screens show for `O=C(NCCc1ccccc1)c1oc2ccccc2c1COc1ccccc1`?
FMDV inh: 17.0%; Sm TGR inh: -5.3%; Shiga toxin inh: 38.7*; Cycloheximide cs: 26.2*

Results for CC(=O)Nc1ccc(N(C(=O)Cn2nnc3ccccc32)C(C(=O)NCc2ccccc2)c2ccc(C)cc2)cc1 (stereo not given) ?
FMDV inh: -9.5%; Sm TGR inh: 0.8%

How did CCn1c2ccccc2c2cc(CN3CCN(Cc4ccccc4Cl)CC3)ccc21 do in these assays?
FMDV inh: -19.7%; Sm TGR inh: 11.5%

What do the screens show for `CC1(C)CC(=O)C([C@H]2C3=C(CC(C)(C)CC3=O)Oc3ccccc32)C(=O)C1`?
FMDV inh: -9.7%

What do the screens show for `Cn1c(=O)c2c(SCC(=O)NCc3ccc(F)cc3)nc(-c3ccccc3Cl)nc2n(C)c1=O`?
FMDV inh: -21.3%; Sm TGR inh: -1.2%

Results for Cc1cccc(NCCC(=O)c2ccc([N+](=O)[O-])cc2)c1C ?
FMDV inh: -0.1%; Shiga toxin inh: 11.4; Cycloheximide cs: 2.5

What do the screens show for `CC1=C(C(=O)Nc2cccc(C(F)(F)F)c2)C(c2ccccc2)n2ncnc2N1` (stereo not given)?
FMDV inh: -12.2%; Sm TGR inh: 2.2%

What do the screens show for `O=C(NNC(=O)c1ccccc1F)c1cccc(Cl)c1`?
FMDV inh: 65.1%; Sm TGR inh: 31.2%; Shiga toxin inh: 80.4*; Cycloheximide cs: 21.7*

What do the screens show for `COC(=O)Cn1c(CN(C)Cc2ccccc2)nc2c1c(=O)n(C)c(=O)n2C`?
FMDV inh: inconclusive; Sm TGR inh: -16.3%; Cycloheximide cs: -1.6

What do the screens show for `COc1cccc(C(=O)NCCSCc2ccccc2Cl)c1`?
FMDV inh: 53.1%; Sm TGR inh: 0.9%; Shiga toxin inh: 24.3; Cycloheximide cs: 12.7*

How did Cc1cc(C(=O)Nc2sc(C)c(-c3ccc(F)cc3)c2C(N)=O)no1 do in these assays?
FMDV inh: 23.4%; Sm TGR inh: 3.3%; Shiga toxin inh: 83.6*; Cycloheximide cs: 61.6*

What do the screens show for `O=C1/C(=C/c2ccco2)CCc2ccccc21`?
FMDV inh: -39.1%; Sm TGR inh: inconclusive; Shiga toxin inh: 61.3*; Cycloheximide cs: 77.4*

How did COCC(=O)Nc1ccc(OCc2ccccc2)cc1 do in these assays?
FMDV inh: 35.5%; Sm TGR inh: -2.8%; Shiga toxin inh: 60.7*; Cycloheximide cs: 37.6*

How did CCOc1ccc(CNCc2c(C(=O)O)c(C)n(Cc3ccc(F)cc3Cl)c2C)cc1 do in these assays?
FMDV inh: -22.7%; Sm TGR inh: -14.0%

How did Cc1ccccc1Cn1c(=O)n(Cc2ccc(Cl)cc2)c(=O)c2cccnc21 do in these assays?
FMDV inh: -20.3%; Sm TGR inh: 2.0%

Results for Cn1c(=O)c(C(=O)c2ccccc2)nc2ccccc21 ?
FMDV inh: 4.8%; Sm TGR inh: 7.8%[11.4 µM]; Shiga toxin inh: -17.9; Cycloheximide cs: -5.4

What do the screens show for `COc1ccc2c(ccc[n+]2CC(=O)c2ccccc2)c1`?
FMDV inh: -7.4%; Sm TGR inh: -1.8%; Shiga toxin inh: 7.4; Cycloheximide cs: 0.3

What do the screens show for `COC(=O)c1[nH]c2ccc(C)cc2c1NC(=O)CCN1CCN(C2CCCCC2)CC1`?
Sm TGR inh: 5.0%; Shiga toxin inh: -7.8; Cycloheximide cs: -1.4

What do the screens show for `COc1ccc(-c2ccc(SCC(=O)c3cccs3)nn2)cc1`?
FMDV inh: -1.6%; Sm TGR inh: 0.1%; Shiga toxin inh: 60.7*; Cycloheximide cs: 34.3*

How did COc1cccc(C(=O)NCCSCc2c(F)cccc2Cl)c1 do in these assays?
FMDV inh: 44.4%; Sm TGR inh: 3.3%; Cycloheximide cs: 22.3*

What do the screens show for `COc1ccc(NC(=O)CCS(=O)(=O)c2ccc(Br)s2)cc1`?
FMDV inh: -7.3%; Sm TGR inh: -1.5%; Shiga toxin inh: 2.1; Cycloheximide cs: 19.1

Results for CC(C)N1CCC2(CC1)Oc1ccc(Br)cc1C1CC(c3cccnc3)=NN12 (stereo not given) ?
FMDV inh: 22.6%; Sm TGR inh: 7.2%; Shiga toxin inh: 61.4*; Cycloheximide cs: 26.0*

How did COCCn1c(C)cc(C(=O)COC(=O)CCN2C(=O)c3ccccc3C2=O)c1C do in these assays?
FMDV inh: 7.5%; Sm TGR inh: -21.2%; Shiga toxin inh: -46.8; Cycloheximide cs: 7.2
